# Assay results from PubChem BioAssay (NCI).
# Compounds without any hit were thinned out: in the full panel of roughly 83,000, 20% have a hit.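 Single-concentration screen, 48 h exposure, 96-well plates. Endpoint: percent growth. Below 10 = active.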 Values without a mark were called inactive. The source made the active and inactive calls.
# Tests used:
# Assay in all cases: NCI-60 one-dose screen, 48 h (100 = growth as untreated, 0 = no growth, -100 = all killed)
# Settings in all cases: 10 µM unless noted
# NCI-H23 lung = system: NCI-H23 lung
# NCI-H226 lung = system: NCI-H226 lung
# NCI-H322M lung = system: NCI-H322M lung
# HOP-62 NSCLC = system: HOP-62 NSCLC
# NCI-H460 lung = system: NCI-H460 lung
# HOP-92 NSCLC = system: HOP-92 NSCLC
# NCI-H522 lung = system: NCI-H522 lung
# A549/ATCC NSCLC = system: A549/ATCC NSCLC
# 786-0 renal = system: 786-0 renal
# DU-145 prostate = system: DU-145 prostate
# K-562 leukemia = system: K-562 leukemia
# MALME-3M melanoma = system: MALME-3M melanoma
# MDA-MB-231 breast = system: MDA-MB-231 breast
# RXF 393 renal = system: RXF 393 renal
# SF-268 CNS = system: SF-268 CNS
# SF-295 CNS = system: SF-295 CNS
# SF-539 CNS = system: SF-539 CNS
# UACC-257 melanoma = system: UACC-257 melanoma
# M14 melanoma = system: M14 melanoma
# COLO 205 colon = system: COLO 205 colon
Compound,growth (NCI-H23 lung),growth (NCI-H226 lung),growth (NCI-H322M lung),growth (HOP-62 NSCLC),growth (NCI-H460 lung),growth (HOP-92 NSCLC),growth (NCI-H522 lung),growth (A549/ATCC NSCLC),growth (786-0 renal),growth (DU-145 prostate),growth (K-562 leukemia),growth (MALME-3M melanoma),growth (MDA-MB-231 breast),growth (RXF 393 renal),growth (SF-268 CNS),growth (SF-295 CNS),growth (SF-539 CNS),growth (UACC-257 melanoma),growth (M14 melanoma),growth (COLO 205 colon)
COc1ccc(/C=C2\Oc3cc(OCCCN4CCCC4)ccc3C2=O)cc1,87.2%,93%,93.1%,89.7%,68.5%,82.2%,85.7%,90.6%,93%,95.4%,-25% (active),108%,93.8%,78.9%,88.9%,98.7%,79.7%,101%,84.4%,–
COC(=O)c1cc(=O)nc(N/N=C/c2ccco2)s1,106%,97.8%,96.2%,103%,106%,85.7%,103%,107%,114%,112%,101%,108%,117%,102%,106%,–,108%,117%,121%,–
Clc1cc(Cl)c2nc(-c3ccc(-c4ccc(/C=N/NC5=NCCN5)cc4)s3)cn2c1,94.1%,89.5%,99.1%,88.9%,98.8%,14.5%,103%,87.7%,88.5%,87.4%,3.66% (active),74.9%,73.9%,81.4%,86%,98.3%,63.5%,99%,97.8%,–
Cc1ccc(-c2csc(NC(=O)CCCCl)n2)cc1,93.1%,78.5%,87.4%,101%,103%,74.8%,83.5%,90.5%,87.3%,99.9%,74.6%,94%,95.8%,105%,85.8%,83.5%,96.3%,103%,103%,–
Clc1ccccc1-c1nc2ccccc2[nH]1,90%,120%,152%,92%,104%,92.4%,87.9%,105%,46.3%,110%,89.6%,101%,102%,99.9%,102%,96%,94.6%,113%,85.8%,–
Cn1c2ccc(Br)cc2c2c3c(c4c5ccccc5[nH]c4c21)C(=O)N(O)C3=O,-42.6% (active),24.1%,-68% (active),-67.8% (active),-14.8% (active),-77.3% (active),-67% (active),-13.8% (active),-93.8% (active),-71.1% (active),-8.92% (active),-85% (active),-74.1% (active),-99.5% (active),-45.7% (active),–,-92.6% (active),-33.7% (active),-78.2% (active),–
COc1ccc2c(c1)[nH]c(=O)c1c3cccc(F)c3cn21,46.8%,45.3%,52.4%,53.1%,7.94% (active),69.4%,-4.04% (active),12.1%,44.3%,9.01% (active),36.4%,50.9%,27.7%,-26.9% (active),18%,-32.1% (active),22.8%,44.8%,40.4%,–
CCOC(=O)CN1/C(=N/c2sc3c(c2C(=O)OCC)CCN(C(=O)OCC)C3)SC(=O)/C1=C\C(=O)OC,95.8%,92.2%,98.4%,92.4%,99.9%,74.5%,76.4%,90.4%,–,104%,64.2%,101%,89.2%,90.9%,90.8%,98%,93.9%,92.8%,95%,101%
O=[N+]([O-])c1ccc(OCCCOc2ccccc2)cc1,102%,113%,101%,96.9%,108%,121%,86.3%,92.4%,98.7%,108%,99%,110%,104%,116%,106%,–,110%,100%,114%,–
Brc1cccc(-c2cc(-c3ccc4c(c3)OCCCO4)[nH]n2)c1,66.2% [25 µM],72% [25 µM],68% [25 µM],53% [25 µM],16% [25 µM],56.8% [25 µM],2.15% [25 µM] (active),44.4% [25 µM],85.2% [25 µM],69.3% [25 µM],17.4% [25 µM],52.9% [25 µM],49.4% [25 µM],82.4% [25 µM],68.8% [25 µM],62.3% [25 µM],77.1% [25 µM],96.7% [25 µM],49.6% [25 µM],–
O=C1CS/C(=N\Nc2cc(=O)[nH]c3ccccc23)N1c1ccccc1,96.4%,95.6%,99.3%,86.6%,100%,65.1%,76.2%,97.2%,–,111%,86.8%,96.9%,78.3%,95.6%,86.1%,96.8%,93%,99.9%,–,105%
COc1cc2c(=O)n(C3CCCCCC3)c3c4cc[nH]c4ncc3c2cc1OC,77.1%,43.9%,89.2%,59%,72.4%,59.1%,65.4%,79.7%,90.2%,78%,16%,113%,75.5%,37.7%,65.6%,69.7%,17.1%,109%,92.6%,–
Cc1ccc2nc(-c3cc4c([nH]c5ccccc54)c(-c4ccc(F)c(F)c4)n3)[nH]c2c1,84.1%,97.7%,103%,79.8%,–,99%,65.7%,79%,99.6%,80.8%,65.9%,120%,60.8%,88.5%,95.4%,88.7%,89.5%,104%,83.5%,88%
COc1cc(NC(N)=NCCC(C)(C)Oc2ccc(C(F)(F)F)cc2)ncc1C#N,1.1% (active),60.3%,20.5%,31%,–,-10.6% (active),-83.7% (active),-42.6% (active),7.56% (active),-32.6% (active),-43.7% (active),-81.2% (active),-54.4% (active),-50.4% (active),30.8%,-40.7% (active),11.7%,-46.2% (active),-68.3% (active),-87.8% (active)
O=c1cc(Cc2ccc([N+](=O)[O-])cc2)[nH]c(=O)[nH]1,99.2%,107%,112%,93.3%,–,96.1%,90.5%,106%,98.9%,119%,111%,99.9%,110%,109%,106%,122%,–,109%,104%,100%
COc1cc(C2NN=C3c4ccccc4CCC32)cc(OC)c1OC (stereo not drawn),73.4%,62.6%,88%,82.3%,–,62.4%,81.2%,42%,93.9%,92.5%,42.8%,48.6%,48.4%,87.2%,84%,102%,85.4%,-36.4% (active),–,89.3%
